Compound activity (PubChem BioAssay)
Compounds with a hit are over-represented: about 8.1% of the library has one in this group of screens.
SW480 rerep = induces DNA re-replication in SW480 colon adenocarcinoma cells; SW480 DNA re-replication, Hoechst DNA content imaging, 48 h; Potency, µM (series often up to 46.1 µM), without a hit: at the highest dose re-replication activation, hits mostly activators; 340,000 compounds, 1.8% hits; AID 624297; further: % of control where 0% means no effect; nearly all actives have a fitted effect of over 55% in size
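Cells (250 per well) received 23 nL compound or DMSO by pin tool and were kept 48 hr at 37 C, 5% CO2. Nuclei were then stained with Hoechst for 40 min and scanned for DNA content.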
ELG1 DNA repair = inhibitors of ELG1-dependent DNA repair in HEK293T cells. 330,000 compounds, 2.3% hits. HEK293T ELG1-luciferase reporter, luminescence, 16 h; DNA damage induced by 5-fluorouridine. AID 504467. Potency, µM (top dose mostly 46.1 µM), without a hit: at the highest dose activity change, negative = inhibition, most hits filed as inhibitors; further: on the % scale 0 is the no-effect control and ±100 the full control effect; nearly all actives have a fitted effect of over 55% in size
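Quantitative HTS, concentration-response format. 2,000 cells/well co-treated with 5-fluorouridine and compound, 16 hr in 5% CO2 at 37 °C; ONE-Glo luminescence read after 30 min.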
KB-3-1 cytotox = kills parental KB-3-1 adenocarcinoma cells; 400,000 compounds, 1.4% hits; Potency, µM (highest dose often 46.1 µM), hits mostly cytotoxic; KB-3-1 viability, CellTiter-Glo ATP luminescence, 72 h; further: on the % scale 0 is the no-effect control and ±100 the full control effect; nearly all actives have a fitted effect of over 60% in size
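Parental KB-3-1 viability, qHTS format: 72 h compound exposure, 37 °C; CellTiter-Glo; media-only wells and DMSO plates as controls; concentration-effect fits on corrected data.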
MCF10A rerep = induces DNA re-replication in MCF 10a normal breast cells | Potency, µM (series often up to 46.1 µM), without a hit: top-dose activity, positive = re-replication, actives largely listed as activators | MCF 10A DNA re-replication, Hoechst nuclear intensity, 48 h | 350,000 compounds, 2.9% hits; further: % of control where 0% means no effect; nearly all actives have a fitted effect of over 50% in size
KB-V1 cytotox = KB-V1 MDR subline cytotoxicity | KB-V1 MDR cells viability, CellTiter-Glo, 72 h | Potency, µM (titrated, usually from 46.1 µM), most hits filed as cytotoxic | 400,000 compounds, 3.4% hits; further: on the % scale 0 is the no-effect control and ±100 the full control effect; nearly all actives have a fitted effect of over 60% in size
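Potencies derive from concentration-effect curves fitted to normalized luminescence (CellTiter-Glo) of KB-V1 cells treated for 72 h at 37 degrees C in phenol-red-free DMEM containing 10% FBS.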
Starred values were filed as active, the others as inactive; [ ] = another dose, or the depositor's remark. The call rests on the fitted dose curve; in most records, active means well fitted curve in the direction sought with a large enough effect; inconclusive means small, poorly fitted or top-dose-only effect, or another doubt; inactive means no such curve, though single readings can be large; an effect the other way counts as inactive or inconclusive. Potency means the concentration at half of the fitted maximal effect.

`COc1ccccc1N1CCN(S(=O)(=O)c2cc(Br)cnc2N)CC1` gave SW480 rerep -21%, ELG1 DNA repair inconclusive, KB-3-1 cytotox inactive, MCF10A rerep 9% and KB-V1 cytotox inactive.
CN(C)CCN(C(=O)c1ccccc1Cl)c1nc2c(Cl)cccc2s1 was read as SW480 rerep inconclusive, ELG1 DNA repair -3%, KB-3-1 cytotox inactive, MCF10A rerep inconclusive and KB-V1 cytotox 23µM*.
For NC(CC(=O)NC(c1ccccc1)(c1ccccc1)c1ccccc1)C(=O)O (stereo not given) the results were SW480 rerep -10%, ELG1 DNA repair inconclusive, KB-3-1 cytotox inactive, MCF10A rerep 0% and KB-V1 cytotox inactive.
Screening CN(C)CCC=C1c2ccccc2C(C)(C)c2ccccc21 returned SW480 rerep inconclusive and MCF10A rerep 30µM*.
Screening O=C(CCSc1nc(-c2ccco2)cc(C(F)(F)F)n1)NCCc1ccccc1 returned SW480 rerep -1%[9.22 µM], ELG1 DNA repair inconclusive, KB-3-1 cytotox inactive, MCF10A rerep inconclusive and KB-V1 cytotox inconclusive.
`CC(=O)N[C@@H](CCC(=O)O)C(=O)O` gave SW480 rerep 3% and MCF10A rerep 4%.
CCCN(Cc1cccs1)C(=O)Nc1ccccc1C was read as KB-3-1 cytotox inactive and KB-V1 cytotox inactive.
Screening CC1(C)Cc2ccccc2-c2nnc(SCC(=O)N3CCc4ccccc43)n21 returned SW480 rerep 7%, ELG1 DNA repair inconclusive, KB-3-1 cytotox inactive, MCF10A rerep 1% and KB-V1 cytotox 4.1µM*.
Screening O=C(COC(=O)CSc1ccccc1)NC1CCS(=O)(=O)C1 (stereo not given) returned KB-3-1 cytotox inactive and KB-V1 cytotox inactive.
CC1(C)Cc2c(sc3c2c(=N)n(Cc2ccco2)c(=O)n3Cc2ccc(Cl)cc2)CO1 was read as SW480 rerep 1%, ELG1 DNA repair 5.8µM*, KB-3-1 cytotox inactive, MCF10A rerep inconclusive and KB-V1 cytotox inactive.
Screening FC(F)(F)c1nc(-c2ccncc2)ncc1-c1nnnn1-c1ccccc1 returned SW480 rerep -9%, ELG1 DNA repair -1%, KB-3-1 cytotox inactive, MCF10A rerep 2% and KB-V1 cytotox 21µM*.
Screening CC(=O)c1ccc(C(=O)Nc2ccc(N3CCOCC3)cc2)cc1 returned SW480 rerep -8%, ELG1 DNA repair inconclusive, KB-3-1 cytotox inactive, MCF10A rerep 0% and KB-V1 cytotox inactive.
`O=C1c2cnc3nc(SCc4ccccc4)nn3c2CC2c3ccccc3CCN12` (stereo not given) gave SW480 rerep 4.1µM*, ELG1 DNA repair -7%, KB-3-1 cytotox inactive, MCF10A rerep 2.3µM* and KB-V1 cytotox inactive.
c1ccc(NC2=NCCN2CCCC2CCCCC2)cc1 was read as SW480 rerep 0.26µM*, ELG1 DNA repair -1%, KB-3-1 cytotox inactive, MCF10A rerep 9% and KB-V1 cytotox inactive.
For CC12CCC(C(=O)Nc3ccc(Cl)cc3)([C@H](Br)C1=O)C2(C)C (stereo not given in full) the results were SW480 rerep -44%, ELG1 DNA repair 1%, KB-3-1 cytotox inactive, MCF10A rerep -5% and KB-V1 cytotox inactive.
For Cc1ccc(C(=O)Nc2ccc(S(=O)(=O)N3CCc4ccccc4C3)cc2)o1 the results were SW480 rerep -1%, ELG1 DNA repair inconclusive, KB-3-1 cytotox inactive, MCF10A rerep 4% and KB-V1 cytotox 15µM*.
CC(C)Cn1c([N+](=O)[O-])nc2c1c(=O)[nH]c(=O)n2C was read as SW480 rerep inconclusive, ELG1 DNA repair 23µM*, KB-3-1 cytotox inconclusive, MCF10A rerep 12µM* and KB-V1 cytotox inconclusive.
Cc1cc(C(=O)COC(=O)c2n[nH]c3ccccc23)c(C)n1C was read as SW480 rerep -20%, ELG1 DNA repair inconclusive, KB-3-1 cytotox inactive, MCF10A rerep 2% and KB-V1 cytotox inactive.
For Cc1ccc(OCC(=O)Nc2cccc(S(=O)(=O)NC3=NCCCCC3)c2)cc1C the results were SW480 rerep -8%, ELG1 DNA repair 2%, KB-3-1 cytotox inactive, MCF10A rerep 10% and KB-V1 cytotox inactive.
`COc1ccccc1CN(Cc1nc2ccccc2c(=O)[nH]1)C(=O)Nc1ccc(C)cc1` gave SW480 rerep 1%, ELG1 DNA repair inconclusive, KB-3-1 cytotox inactive, MCF10A rerep 2% and KB-V1 cytotox 21µM*.
`Cc1ccc(-c2cnc(N3CCC(C(N)=O)CC3)s2)cc1` gave KB-3-1 cytotox inactive and KB-V1 cytotox inactive.
For Cc1ccc(C)c(N2CCN(C(=O)CCCN3C(=S)NC(C)(C)CC3C)CC2)c1 (stereo not given) the results were SW480 rerep -1%, ELG1 DNA repair inconclusive, KB-3-1 cytotox 21µM*, MCF10A rerep 8% and KB-V1 cytotox inconclusive.
Cc1cc(C(=O)NC(=S)Nc2ccccc2N2CCOCC2)ccc1[N+](=O)[O-] was read as SW480 rerep -4%, ELG1 DNA repair inconclusive, KB-3-1 cytotox inconclusive, MCF10A rerep inconclusive and KB-V1 cytotox inactive.
`Cc1nc(-c2cc(C#N)c(=O)[nH]c2C)cs1` gave SW480 rerep -6%, ELG1 DNA repair 2%, KB-3-1 cytotox inconclusive, MCF10A rerep -2% and KB-V1 cytotox 4.6µM*.
Screening CCOc1cc(C(=O)NCCN2C(=O)S/C(=C\c3cccnc3)C2=O)cc(OCC)c1OCC returned SW480 rerep 23%, ELG1 DNA repair 18µM*, KB-3-1 cytotox inactive, MCF10A rerep -7% and KB-V1 cytotox inactive.
`Cc1ccc(NC(=O)C2(C)CCN2C2Cc3ccccc3C2)cc1` (stereo not given) gave KB-3-1 cytotox inactive and KB-V1 cytotox inactive.
COc1cc2cc(-c3ccc(OC)c(OC)c3C)nc(N)c2cc1OC was read as SW480 rerep 1.6µM*, KB-3-1 cytotox inconclusive, MCF10A rerep 1.6µM* and KB-V1 cytotox 6.5µM*.
